Results as given in ChEMBL document CHEMBL4513216, “Probing the Open Global Health Chemical Diversity Library for Multistage-Active Starting Points for Next-Generation Antimalarials” (ACS Infect Dis, 2020).
The whole screen tested about 69,000 compounds, of which about 8,600 (12%) showed an effect of 50% or more. What follows is part of a selection rich in strong results, with near analogues and random picks from the rest.

System: Plasmodium berghei
Test: Screen against P. berghei liver stage (PbLuc), transformed with Luciferase, at 10uM
Type: functional, HepG2
Settings: tested at 10 uM

| SMILES | INHIBITION |
| --- | --- |
| COc1ccc(CNCC2CNc3cc(C)nn3C2)cn1 (stereo unspecified) | -6.185% |
| CNc1ncc(-c2ccc(NC(=O)[C@@H]3CCCCN3)cc2)cn1 | 4.08% |
| CCCc1n[nH]c(=O)n1[C@@H](CC)c1ccccc1 | 3.38% |
| Cc1nnc(NC(=O)CN2CCc3c(nc(C4CC4)n3C)C2)s1 | 14.4% |
| Cn1cc(CN2CCOC3(CCCN(c4cccc(F)c4)C3)C2)cn1 (stereo unspecified) | 73% |
| Cc1cc(NC(=O)Cn2ncc(Br)c2C)no1 | 15.9% |
| O=C(Cc1ccccn1)N1CCN(CC2CC2)c2ncccc2C1 | 24.5% |
| CSCc1cc(F)ccc1CNC(=O)N1CCCC1 | -110% |
| COCCNC(=O)c1nnc2ccc(N3CCOCC3)cc2n1 | 54% |
| COCCOc1ccnc(-c2noc([C@@H]3CCCN3CC(C)C)n2)c1 | -15.6% |
| COC(=O)c1ccc(C2SCC(=O)Nc3ccsc32)cc1 (stereo unspecified) | 78.1% |
| Cn1cccc1C(=O)N1CCn2cc(CN3CCCC3)nc2C1 | 52% |
| N#CC1(C(=O)N2C[C@H](Nc3ncccn3)[C@@H](C3CC3)C2)CCOCC1 | -28.4% |
| CN(CC(=O)NCC(F)(F)F)Cc1cccc2c1OCCO2 | 44.7% |
| CC(=O)NCC(=O)N1Cc2cc(-c3cc[nH]n3)ccc2C1c1cnco1 (stereo unspecified) | 71.8% |
| Cc1sc(NC(=O)CN(C)CCOc2cccc(F)c2)c(C)c1C | 9.14% |
| CN(Cc1ccc(F)cc1)C(=O)NCC1(N2CCOCC2)CCSC1 (stereo unspecified) | 36.8% |
| Cc1cc(C(=O)N2CCCC(c3nc(C)no3)C2)on1 (stereo unspecified) | 20% |
| OC1(CN2CCCC2)COCCN(c2ncnc3[nH]cnc23)C1 (stereo unspecified) | 56.1% |
| O=C1COC2(CCN(c3ncccn3)CC2)CN1c1ccsc1 | 26.5% |
| CSCCC(Nc1nc(C)cc(C)n1)C(=O)NC1CCCC1 (stereo unspecified) | 36.8% |
| COc1ccc(F)cc1S(=O)(=O)N1CCN(CCn2ccnc2)CC1 | 18.2% |

| SMILES | INHIBITION |
| --- | --- |
| Cc1cc(C)n(CC(C)NCc2nc(-c3cccnc3)no2)n1 (stereo unspecified) | 45.9% |
| Cc1ccccc1C1CCN(CCn2cc(-c3cccc(O)c3)nn2)C1 (stereo unspecified) | 59.3% |
| O=C(c1cnn[nH]1)N1CCCC1c1nc2cc(F)ccc2[nH]1 (stereo unspecified) | 11.8% |
| Cc1cccc(C(=O)N2CCSCC2)c1NC(=O)c1cccnc1 | 45% |
| CN1CCCN(C(=O)c2nc3c(o2)CN(C(=O)c2cccnc2)C3)CC1 | 1.9% |
| CCc1nccn1C1CCCN(C(=O)c2ccc3[nH]cnc3c2)C1 (stereo unspecified) | 3.16% |
| CCN(CCO)C[C@@H]1CN(c2cccc(C(F)(F)F)n2)C[C@@H]1CO | 3.13% |
| NC(=O)CC1CCN(c2cncc(OCc3ccccc3)n2)CC1 | 12.4% |
| COCCN1CC[C@@H](OC)[C@@H]1Cc1ccccc1 | -34.7% |
| CN(C)CC1CCCCN1C(=O)c1ccc(N2CCOCC2)cc1 (stereo unspecified) | 23.4% |
| COCCN1CCOCC12CCN(c1ccc(C#N)cc1)CC2 | 49.7% |
| CN(C(=O)c1ccc[nH]1)C1CC(=O)N(Cc2ccccc2)C1=O (stereo unspecified) | 15.2% |
| Cc1ccc(NC(=O)N(C)Cc2cnn(C)c2)c(C)c1 | -29.1% |
| Cn1ccnc1CN1CCC(F)(F)C2(CCN(c3cnccn3)C2)C1 (stereo unspecified) | -38.9% |
| O=C(NCCc1cccnc1)c1nc2c(s1)CCCN2C(=O)C1CC1 | 35.8% |
| O=C(c1ccccn1)N1CCC(Cc2cnc3[nH]ccc3c2)CC1 | -12.2% |
| O=C(NCC1CCOC1)Nc1ccc(Oc2cccc(F)c2)nc1 (stereo unspecified) | -8.15% |
| Cn1cnc(S(=O)(=O)N2CCCc3c(F)cc(F)cc32)c1Cl | 30.3% |
| Cc1cccc(CNCC2COC3(CCCC3)O2)c1C (stereo unspecified) | 50% |
| NS(=O)(=O)c1cccc(CNc2nccc(C(F)(F)F)n2)c1 | -14.6% |
| CC(C)N(C)CC(=O)N(C)Cc1nc(C(F)(F)F)cs1 | 22.7% |
| Cc1nncn1CCN1C(=O)CC2(CCCC2)CC1=O | -23.3% |

| SMILES | INHIBITION |
| --- | --- |
| O=C(c1ccccc1F)N1CCC2(CC1)CC(N1CCCC1)CO2 (stereo unspecified) | 44.8% |
| CCOCC1CN(Cc2ccc(F)cc2)Cc2nn(CC3CC3)cc21 (stereo unspecified) | 5.96% |
| CC(=O)N1CCC2(CCCN(S(=O)(=O)c3ccc(F)cc3)C2)C1 (stereo unspecified) | -4.82% |
| O=C(Nc1nncs1)N1CCC(CCc2ccc(O)cc2)CC1 | 12.5% |
| CCC(=O)N1CCC2(CCC(N3CCCC3)c3ccccc32)CC1 (stereo unspecified) | 40.8% |
| Cc1cc(F)ccc1N1CCCC(NC2CCOCC2)C1=O (stereo unspecified) | 21.3% |
| Cc1nc(NC2CCOCC2)cc(C2CCN2S(C)(=O)=O)n1 (stereo unspecified) | 30.6% |
| Cc1cccc(C)c1OCCNC(=O)C(C)n1cncn1 (stereo unspecified) | -42.3% |
| Cc1ncsc1CN1C[C@H](C(=O)N2CCCO2)[C@@H]2CCO[C@@H]2C1 | 25.1% |
| Cc1cnn(CC2CCCN2C(=O)c2ccc(-n3cccn3)nc2)c1 (stereo unspecified) | 16.2% |
| CC(=O)NC[C@]1(O)CCN(C(=O)c2ccc(F)c(Cl)c2)C[C@H]1O | 18.9% |
| CC(C)c1ccc(CCC(=O)N(C)C2CCN(C)C2=O)cc1 (stereo unspecified) | 53.8% |
| Cc1nc(-c2ccnc(N3CCNCC3)n2)no1 | -17% |
| CCC1=NC2(CCC(C(=O)Nc3ccc(C)nc3)CC2)C(=O)N1C (stereo unspecified) | 64.3% |
| Cc1cccc(C2CCCN2Cc2nc(N)nc(N(C)C)n2)c1C (stereo unspecified) | 35.2% |
| COCC(=O)N1CCC(c2cc(-c3ccc(N)nc3)cc(C)n2)CC1 | 7.19% |
| Cc1nc2ncc3c(=O)n(C)ccc3n2n1 | 0.647% |
| Cc1ccc(CN2CCC3(CC2)CCN(Cc2ccco2)CC3)cc1 | -13.7% |
| COc1cccc(N2CCN(CCC(=O)NC3CCCCC3)CC2)c1 | 64.6% |
| COc1ccc(F)c(CN2CCCC(O)(CNC3CCCCC3)C2=O)c1 (stereo unspecified) | 4.48% |
| CCCn1ccnc1CN1CCCC(CC)(CO)C1 (stereo unspecified) | 0.348% |
| Cc1nc(Cn2c3c(ccc2=O)CC(N)CC3)cs1 (stereo unspecified) | 9.65% |

| SMILES | INHIBITION |
| --- | --- |
| Cc1ccc(N2CC[C@H](OCC3CC3)[C@@H]2Cc2cccnc2)nn1 | 42.4% |
| COc1cc(CNCc2c(C)nn(CC(C)C)c2N(C)C)ccn1 | 77.1% |
| CCOCc1cnc2n1CCN(Cc1nc(C)cs1)C2C (stereo unspecified) | 41% |
| Cc1noc(C)c1S(=O)(=O)NCC(O)c1ccc2c(c1)CCO2 (stereo unspecified) | 42.3% |
| O=C([C@H]1CN(Cc2ccc(F)cc2)C[C@H]2OCC[C@@H]12)N1CCCO1 | 24.9% |
| Cc1cc(CNC(=O)Cc2c(C)nc3cc(=O)[nH]n3c2C)no1 | 31.1% |
| CCc1cnc(N2C[C@@H]3C[C@H](C(=O)N(C)C)[C@H](C2)O3)nc1 | -46.9% |
| CCn1cnnc1C1CCN(C(=O)COCCc2ccccc2)CC1 | 32% |
| COCCCN1CC2(CCN(Cc3cc(C(C)C)no3)CC2)CC1=O | 41.2% |
| COc1ccccc1NC(=O)NCCCC(=O)Nc1cn[nH]c1 | -12.1% |
| Cn1c(Cn2ccnc2)nnc1C1CCN(C(=O)c2ccccn2)CC1 | 5.41% |
| COCCNc1ccc(CC2CCNC2)cn1 (stereo unspecified) | -26.2% |
| COc1cc(C2(C(=O)NC3CCN(CC4CC4)CC3)CC2)ccc1C | 25.5% |
| CCn1cc(CN2CCN(C(=O)N3CCOCC3)CC2)cn1 | 43.4% |
| CN(C)C(=O)[C@@]12CCO[C@@H]1CCN(Cc1ccc3c(c1)OCO3)C2 | 76.2% |
| Cc1c(Br)cccc1S(=O)(=O)NCc1ccnn1C | 37.1% |
| c1cnc(N2CC3(CCN(CC4CCOC4)CC3)c3ccccc32)nc1 (stereo unspecified) | 18.7% |
| COCc1ccccc1NCc1csc(NC(C)=O)n1 | 89% |
| Cc1c(C)n(CC(O)CN2CCN(CCO)CC2)c2c(Cl)cccc12 (stereo unspecified) | 28.6% |
| CCCNC(=O)NCc1ccccc1NS(=O)(=O)c1ccccc1 | -24.7% |
| Cn1cc(CN2CCC3(CC2)CN(C(=O)c2cnccn2)CCO3)cn1 | -13.2% |
| CC1C(=O)NCCN1CCOc1ccc(C#N)cc1 (stereo unspecified) | -17.2% |

| SMILES | INHIBITION |
| --- | --- |
| CCOC(=O)[C@@H]1[C@@H](c2ccccc2)CN2CCN(C(=O)C3CC3)C[C@H]12 | 12.4% |
| Cc1ccc(CN2CC3(CCNCC3)CCC2=O)c(F)c1F | 71.1% |
| O=C(NC1CC1)N1Cc2[nH]nc(COc3cccnc3)c2C1 | -4.02% |
| CCCN(CCC)C(=O)CN(C)Cc1cnc(C)s1 | 23.2% |
| Cc1nc(C)c(C(C)NCc2c(C(C)C)nn(C)c2N(C)C)s1 (stereo unspecified) | 1.2% |
| O=C(NCC1CCCO1)c1coc(Cn2cnc3ccccc32)n1 (stereo unspecified) | 69.1% |
| O=C(C1CCOC1)N1CCN(CC(F)(F)F)c2ccccc21 (stereo unspecified) | 34.2% |
| CN(CC(=O)Nc1nc2c(s1)CCCCCC2)C(=O)c1ccco1 | 74.4% |
| Cc1cc(CN2CC[C@H]3OCC[C@@]3(C(=O)N3CCOCC3)C2)no1 | 14.6% |
| O=C1CO[C@@H]2CN(CC3CCOCC3)C[C@H]2N1CC1CC1 | 37.5% |
| CCS(=O)(=O)NCCNC(C)(C)c1nc(C)cs1 | -7.72% |
| Cc1nnc(SCC(=O)NCc2ccc3c(c2)CCC(=O)N3)s1 | 72.3% |
| CC(=O)N1C[C@@H](c2ccsc2)[C@@H]2CN(Cc3ccccc3Cl)CC[C@@H]21 | 73.8% |
| CCOc1ccccc1N(C)Cc1nccn1C | 52.6% |
| CCN1C[C@@H]2C[C@H](C(=O)NCc3cccnc3)[C@H](C1)O2 | 50% |
| CC1CCN(c2nccn3c(=O)[nH]nc23)CC1 | 16.8% |
| Cn1cc(C[C@H]2[C@H](O)CCN2CC2CCOCC2)cn1 | 6.6% |
| CN1CCN(c2ncccc2CNc2ncccc2C#N)CC1 | -29.4% |
